{
  "source": "PubChem BioAssay (Tox21)",
  "note": "Records with an inconclusive call do not appear. Where a call stands in place of a potency, no number is given. Calls of active or inactive are those of the source. Calls come from the whole dose curve; as a rule, active = well fitted cell-killing curve with a large enough effect in the repeat runs; inconclusive = weak or mixed curves, or effect the other way; inactive = flat fitted curve, though single readings scatter.",
  "data": [
    {"experiment": "qHTS RealTime-Glo MT Cell Viability Assay in HepG2 cells - 40 hour (AID 1224870); note: nearly all actives have a fitted effect of over 50% in size", "conditions": "RealTime-Glo luminescence; series mostly up to 76.8 µM", "text": "National Center for Advancing Translational Sciences [NCATS]\nNIH Chemical Genomics Center [NCGC]\nU.S. Environmental Protection Agency [EPA]\nNational Institutes of Environmental Health Sciences [NIEHS]\nNational Toxicology Program [NTP]\nU.S. Food and Drug Administration [FDA]\nMeasure of cell viability is critical in the cell-base assay. Analysis of cell viability is necessary for the characterization of cell responses to cytotoxic drugs and environmental stress. A RealTime-Glo MT Cell Viability Assay to monitor cell viability in real time of continues cell culture during 40 hours of compound treatment was used to screen Tox21 10K library compounds in HepG2 cells. The RealTime-Glo MT Cell Viability Assay is a nonlytic, homogeneous, bioluminescent method to measure cell viability in real time using a simple, plate-based method. The assay involves adding NanoLuc luciferase and a cell-permeant prosubstrate to cells in culture. Viable cells reduce the proprietary prosubstrate to generate a substrate for NanoLuc luciferase. This substrate diffuses from cells into the surrounding culture medium, where it is rapidly used by the NanoLuc Enzyme to produce a luminescent signal. The signal correlates with the number of viable cells, making the assay well suited for cytotoxicity studies.\nTox21 Assay Protocol Summary:\nThe mixture of HepG2 cell suspension and reagents were dispensed at 600cells/6 ul/well in 1536-well tissue culture treated black solid bottom plates using a Multidrop dispenser. After the assay plates were incubated at a 37 C/5% CO2 incubator for 5 hours, 23 nL of compounds dissolved in DMSO, positive and negative controls was transferred to the assay plate by a pintool work station. The plates were incubated at 37 C for 40 hours. The luminescence intensity were measured at 0h, 8h, 16h, 24h, 32h and 40h time points using ViewLux plate reader during compound treatment.", "values": [
      {"smiles": "CC(C)(C)c1ccc(OC(=O)c2ccccc2O)cc1", "Potency": "inactive"},
      {"smiles": "CC/C=C\\CCOC(=O)C(C)C", "Potency": "inactive"},
      {"smiles": "CN(CC1(C)CCCO1)S(=O)(=O)c1ccc(Cl)c(S(N)(=O)=O)c1", "note": "(stereo not given)", "Potency": "inactive"},
      {"smiles": "O=C1CCCCCCCCCCC(=O)OCCO1", "Potency": "inactive"},
      {"smiles": "CCc1cc2cc(OC)c(OC)cc2c(Cc2ccccc2)n1", "Potency": "inactive"},
      {"smiles": "C1CCOC1", "Potency": "inactive"},
      {"smiles": "CN1CCN(C2=Nc3cc(F)ccc3Cc3ccccc32)CC1", "Potency": "inactive"},
      {"smiles": "CCCNC(C)(C)COC(=O)c1ccccc1", "Potency": "inactive"},
      {"smiles": "CC(C)(C)C1CCCCC1=O", "note": "(stereo not given)", "Potency": "inactive"},
      {"smiles": "CCCCOc1cc(C(=O)NCCN(CC)CC)c2ccccc2n1", "Potency": "inactive"},
      {"smiles": "Cc1ccsc1C(=CCCN1CCC[C@@H](C(=O)O)C1)c1sccc1C", "Potency": "inactive"},
      {"smiles": "Cc1c(C(=O)NCCO)[n+](=O)c2ccccc2n1[O-]", "Potency": "inactive"},
      {"smiles": "CCCCCCCCc1ccc(S(=O)(=O)O)cc1", "Potency": "inactive"},
      {"smiles": "CC(C)C(=O)OCC(C)(C)C(O)C(C)C", "note": "(stereo not given)", "Potency": "inactive"},
      {"smiles": "CN1CCC[C@@H]1Cc1c[nH]c2ccc(CCS(=O)(=O)c3ccccc3)cc12", "Potency": "inactive"},
      {"smiles": "O=Cc1ccc(O)c(O)c1O", "Potency": "inactive"},
      {"smiles": "COc1ccccc1N1CCN(CCCNc2cc(=O)n(C)c(=O)n2C)CC1", "Potency": "inactive"},
      {"smiles": "CCCOc1ccc2c(c1)CC[C@@H]1[C@@H]2CC[C@]2(C)C(OC)CC[C@@H]12", "note": "(stereo not given in full)", "Potency": "inactive"},
      {"smiles": "CCC/C=C/CO", "Potency": "inactive"},
      {"smiles": "CC(C)=CCCC(C)CCOC=O", "note": "(stereo not given)", "Potency": "inactive"},
      {"smiles": "CC(C)OC(C)C", "Potency": "inactive"},
      {"smiles": "CCCCc1ccc2nc(NC(=O)OC)[nH]c2c1", "Potency": "inactive"},
      {"smiles": "O=C1CCCCC1C1CCCCC1", "note": "(stereo not given)", "Potency": "inactive"},
      {"smiles": "OCCN(CCO)c1ccccc1", "Potency": "inactive"},
      {"smiles": "CC1=C(O)C(=O)OC1C", "note": "(stereo not given)", "Potency": "inactive"},
      {"smiles": "OCCN1CCN(CCO)CC1", "Potency": "inactive"},
      {"smiles": "O=C(CC(=O)C(F)(F)F)c1ccccc1", "Potency": "inactive"},
      {"smiles": "Cc1cc2c(s1)Nc1ccccc1N=C2N1CCN(C)CC1", "Potency": "inactive"},
      {"smiles": "O=C(Cl)c1cccc([N+](=O)[O-])c1", "Potency": "inactive"},
      {"smiles": "COc1cc2c(cc1N)oc1ccccc12", "Potency": "inactive"},
      {"smiles": "O=C1C=CC(=O)O1", "Potency": "inactive"},
      {"smiles": "Cc1ccc(C=O)s1", "Potency": "inactive"},
      {"smiles": "CS(=O)(=O)c1ccc([C@@H](O)[C@@H](CF)NC(=O)C(Cl)Cl)cc1", "Potency": "inactive"},
      {"smiles": "CCc1nnc(NS(=O)(=O)c2ccc(N)cc2)s1", "Potency": "inactive"},
      {"smiles": "CC(=O)N[C@@H](CC(C)C)C(=O)O", "Potency": "inactive"},
      {"smiles": "O=C(C(Cl)Cl)N1CCOC12CCCCC2", "Potency": "inactive"},
      {"smiles": "CCCCCCOc1ccc(N)cc1", "Potency": "inactive"},
      {"smiles": "COc1nc(C)nc(NC(=O)NS(=O)(=O)c2ccccc2OCCCl)n1", "Potency": "inactive"},
      {"smiles": "Cc1ccccc1C(=O)Nc1ccc(C(=O)N2CCCC(O)c3cc(Cl)ccc32)c(C)c1", "note": "(stereo not given)", "Potency": "inactive"},
      {"smiles": "CC(C)=CCC[C@](C)(O)[C@@H]1CC=C(C)CC1", "Potency": "inactive"}
    ]}
  ]
}
